What all share (assay): NCI-60 one-dose screen, 48 h (100 = growth as untreated, 0 = no growth, -100 = all killed)
Settings in all cases: 10 µM

Assay [1] concerns T-47D breast.
For assay [2], the system named is BT-549 breast.
Assay [3] deals with MDA-MB-435 melanoma.
For assay [4], the system named is SW-620 colon.
Assay [5] relates to MCF7 breast.
The test system of assay [6] is HCT-116 colon.
Assay [7] relates to HCC-2998 colon.
Assay [8] deals with KM12 colon.

About 83,000 compounds went through this panel and 20% of them were active in at least one assay; those are over-represented in the sample as a whole.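 The endpoint reported here, percent growth, reads 100 for growth as untreated, 0 for no net growth and -100 for all cells dead.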 Values without a mark were called inactive. The source made the active and inactive calls. The calls were made as follows: active = growth percent below 10; inactive = the rest.

For the molecule `COc1cccc(N=Nc2cccc(OC)c2)c1`, the growth was 70.2% in assay [1]; 85% in assay [2]; 98.6% in assay [3]; 94.2% in assay [4]; 78.8% in assay [5]; 84.8% in assay [6]. The figures for the growth in assay [7] and in assay [8] were 88.6% and 95.8%, respectively.
As for `Cc1ccc(C2=NN(c3ccc(S(C)(=O)=O)cc3)C(=O)CC2)cc1`, the growth in assay [1] is 32.7%; in assay [2], 11.3%; in assay [3], -61.2% (active); in assay [4], 8.58% (active); in assay [5] it was 16.2%; in assay [6], 17.7%. Further, the figures for the growth in assay [7] and in assay [8] were 47.2% and 35%, respectively.
Regarding `Clc1ccc(C2=NN=C3C(Cc4ccccc4)=Nc4ccccc4N3C2)cc1`, the growth in assay [1] was 95%; in assay [2], 88.8%; in assay [3], 73%; in assay [4], 91.8%; in assay [5] it was 88.7%; in assay [6], 53.1%. The values for the growth in assay [7] and in assay [8] were 68.5% and 63.6%, respectively.
Take `CCOC(=O)Cn1c(=O)c2sc3ncccc3c2n2nnc(-c3ccccc3)c12`: the growth was 94.3% in assay [1]; 98.2% in assay [2]; 104% in assay [3]; 119% in assay [4]; 79.8% in assay [5]; 91.5% in assay [6]. In addition, the growth in assay [7] and in assay [8] was 114% each time.
Turning to `CCn1cc(C(=O)O)c(=O)c2cc(F)c(N3CCNCC3)cc21`, the growth in assay [1] was 124%; in assay [2], 110%; in assay [3], 107%; in assay [4] it was 103%; in assay [5], 107%; in assay [6], 115%. Moreover, the values for the growth in assay [7] and in assay [8] were 110% and 103%, respectively.
Take `O=C1CC(SC(=S)C2CCCC2=O)C(=O)N1` (configuration not stated): the growth in assay [1] is 93.9%; in assay [2], 100%; in assay [3], 114%; in assay [4] it was 110%; in assay [5], 90.8%; in assay [6], 99.2%. For the same molecule, the results for the growth in assay [7] and in assay [8] were 108% and 103%, respectively.
In the case of `COc1cc2cc(Oc3ccc(NC(=O)c4ccc(Cl)c(C(F)(F)F)c4)cc3)c(C)nc2cc1OC`, the growth was 82.8% in assay [1]; 20.8% in assay [2]; 25.7% in assay [3]; 34.2% in assay [4]; 24.8% in assay [5]; 8.43% (active) in assay [6]. Also, the growth in assay [7] is 41.3%; in assay [8], 19.7%.
Consider `Fc1ccc2[nH]cc(-c3nc(-c4ccsc4)cs3)c2c1`, for which the growth in assay [1] was 57%; in assay [2], 96.9%; in assay [3], 105%; in assay [4] it was 94.8%; in assay [5], 65.9%; in assay [6], 91.5%. Moreover, the growth in assay [7] is 105%; in assay [8] it was 101%.
Take `COc1ccc(NC(=O)C2CC3C=CC2C3)c([N+](=O)[O-])c1` (configuration not stated): the growth in assay [1] was 98.1%; in assay [2], 139%; in assay [3], 102%; in assay [4], 110%; in assay [5], 101%; in assay [6], 120%. The growth in assay [7] is 103%; in assay [8], 105%.
Regarding `O=C(CN(C1CCCCC1)C1CCCCC1)Nc1ccc(S(=O)(=O)c2ccc(NC(=O)CN(C3CCCCC3)C3CCCCC3)cc2)cc1`, the growth in assay [1] is -38.1% (active); in assay [2], -85.3% (active); in assay [3], -39.5% (active); in assay [4] it was -48.4% (active); in assay [5], -40.7% (active); in assay [6] it was -86.3% (active). Besides, the growth was -37.4% (active) in assay [7] and -28.6% (active) in assay [8].
On to `CC(C)(C)c1ccc(S(=O)(=O)N[C@H]2CC[C@H]3[C@@H]4CCc5cc(O)ccc5[C@H]4CC[C@]23C)cc1`, for which the growth was 26.2% in assay [1]; 43.9% in assay [2]; 30.4% in assay [3]; 58.5% in assay [4]; 14.9% in assay [5]; 22.1% in assay [6]. Further, the growth was 74.4% in assay [7] and 39.2% in assay [8].
As to `Clc1ccc2c(c1)C(N1CCNCC1)=Nc1ccccc1O2`, the growth is 35.2% in assay [1]; 72.9% in assay [2]; 28.9% in assay [3]; 67% in assay [4]; 28.9% in assay [5]; 36.2% in assay [6]. Also, the results for the growth in assay [7] and in assay [8] were -25.4% (active) and 51.9%, respectively.
Consider `Cc1cc(C(C#N)c2ccc(Cl)cc2)c(Cl)cc1NC(=O)c1cc(I)cc(I)c1O` (configuration not stated), for which the growth in assay [1] is 66.4%; in assay [2] it was 36.8%; in assay [3] it was 55.7%; in assay [4] it was 43.3%; in assay [5] it was 43.2%; in assay [6], 7.35% (active). For the same molecule, the values for the growth in assay [7] and in assay [8] were 17.4% and 34%, respectively.
Regarding `CN(C)c1ccc(/C=N/NC(=O)c2cccc3ccccc23)c(Cl)c1`, the growth in assay [1] is 25.4%; in assay [2] it was 45.3%; in assay [3] it was -22.1% (active); in assay [4] it was 24.2%; in assay [5] it was 15.1%; in assay [6], 31%. The growth is 61.2% in assay [7] and 22.7% in assay [8].
On to `COc1cc(Cc2cc(-c3ccccc3)n[nH]c2=O)cc(OC)c1OC`, for which the growth is 40.5% in assay [1]; 54.1% in assay [2]; 11% in assay [3]; 33% in assay [4]; 34.9% in assay [5]; 16.3% in assay [6]. The values for the growth in assay [7] and in assay [8] were 79.1% and 48.8%, respectively.
On to `COc1cc2cc(Oc3ccc(NC(=O)Nc4cccc(C(F)(F)F)c4)cc3)c(C)nc2cc1OC`, for which the growth is 27.8% in assay [1]; -8.13% (active) in assay [2]; 7.23% (active) in assay [3]; 17.5% in assay [4]; 6.81% (active) in assay [5]; 6.71% (active) in assay [6]. Further, the results for the growth in assay [7] and in assay [8] were 25.4% and -10.2% (active), respectively.
Turning to `Cc1cc(SC#N)cc(C(C)(C)C)c1O`, the growth in assay [1] was 80%; in assay [2], 87.3%; in assay [3] it was 107%; in assay [4] it was 120%; in assay [5] it was 97.4%; in assay [6], 70.9%. Besides, the growth is 109% in assay [7] and 105% in assay [8].
As for `COc1ccc2c(c1)C(CC(=O)NN)CCC2` (configuration not stated), the growth in assay [1] is 105%; in assay [2], 103%; in assay [3], 103%; in assay [4] it was 106%; in assay [5], 95.6%; in assay [6], 104%. Moreover, in assay [8], the growth is 105%.
`C[C@]12CCC3c4ccc(O)cc4C[C@@H](CCCCCCCCCS(=O)CCCC(F)(F)C(F)(F)F)C3C1CC[C@@H]2O` (some centres not stated): the growth in assay [1] is 41.2%; in assay [2] it was 86.1%; in assay [3], 88.8%; in assay [4], 97.1%; in assay [5] it was 15.9%; in assay [6], 71.4%. In assay [8], the growth is 80.4%.
Take `O=C(/C=C/c1cccc(B(O)O)c1)c1cccc(B(O)O)c1`: the growth is 11.1% in assay [1]; -91% (active) in assay [2]; 0.799% (active) in assay [3]; -41.3% (active) in assay [4]; 0.092% (active) in assay [5]; -88.3% (active) in assay [6]. Besides, in assay [8], the growth is -64.4% (active).
Consider `O=C1/C(=C/c2cccc(F)c2)Cc2ccccc21`, for which the growth in assay [1] was 103%; in assay [2], 106%; in assay [3] it was 97.9%; in assay [4], 102%; in assay [5], 25.1%; in assay [7] it was 97.1%. In assay [8], the growth was 98.7%.
Consider `C=CCN(CC=C)C(=O)[C@H](CC)[C@@H]1CC[C@@H](C)[C@@H]([C@H](C)[C@@H](O)[C@@H](C)C(=O)[C@H](CC)C2O[C@]3(C=C[C@@H](O)[C@]4(CC[C@@](C)([C@H]5CC[C@](O)(CC)[C@H](C)O5)O4)O3)[C@H](C)C[C@@H]2C)O1` (some centres not stated), for which the growth was 9.12% (active) in assay [1]; 27.3% in assay [2]; 6% (active) in assay [3]; 12.3% in assay [4]; 1.92% (active) in assay [5]; 9.64% (active) in assay [6]. In assay [8], the growth was 27.5%.
With `COCCn1cc(-c2nc(-c3cccnc3)cs2)c2cc(F)ccc21`, the growth was 87.7% in assay [1]; 93% in assay [2]; 79.9% in assay [3]; 99.4% in assay [4]; 102% in assay [5]; 102% in assay [6]. For the same molecule, the growth in assay [8] was 69.4%.
For the molecule `CN(C)c1nc(N)c2nccnc2n1`, the growth in assay [1] is 104%; in assay [2] it was 104%; in assay [3], 106%; in assay [4], 99.2%; in assay [5], 96%; in assay [6] it was 104%. Moreover, the growth in assay [8] is 101%.
As for `c1cnc2[nH]cc(-c3nc(-c4ccsc4)cs3)c2c1`, the growth was 66.1% in assay [1]; 96.1% in assay [2]; 98.3% in assay [3]; 111% in assay [4]; 57.7% in assay [5]; 89.9% in assay [6]. For the same molecule, in assay [8], the growth was 88.9%.
On to `Cn1cnc([N+](=O)[O-])c1/C=C1\Oc2ccc(Br)cc2C1=O`, for which the growth in assay [1] is 98.1%; in assay [2] it was 95.8%; in assay [3] it was 78%; in assay [4] it was 82.6%; in assay [5], 47.9%; in assay [6], 56.9%. Also, the growth in assay [7] is 101%; in assay [8], 93.9%.
Regarding `Clc1ccc(/C=C2\CCCC3C2=Nc2ccccc2NC3c2ccc(Cl)cc2)cc1` (configuration not stated), the growth in assay [1] is 104%; in assay [2], 83%; in assay [3] it was 11.9%; in assay [4] it was 41.5%; in assay [5] it was 35.8%; in assay [6], -87% (active). The growth in assay [8] is 17.3%.

The values are drawn from PubChem BioAssay (NCI).
